How the values were obtained:
Test in all cases: DAPPL (digital affinity profiling via proximity ligation, sequencing); 10 mM Tris-HCl pH 7.5, 50 mM NaCl, 1 mM DTT, 4% glycerol, room temperature, 30 min; GST-TFs on glutathione beads, 16-mer random dsDNA library, 0.1% formaldehyde crosslink after washing; high values mean tight binding
Conditions in all cases: protein: recombinant; tags: N-terminal GST; dsDNA, one strand shown
FLI1 = molecular target: T1, FLI1 (Homo sapiens, UniProt Q01543 1-452)
T1 sequence: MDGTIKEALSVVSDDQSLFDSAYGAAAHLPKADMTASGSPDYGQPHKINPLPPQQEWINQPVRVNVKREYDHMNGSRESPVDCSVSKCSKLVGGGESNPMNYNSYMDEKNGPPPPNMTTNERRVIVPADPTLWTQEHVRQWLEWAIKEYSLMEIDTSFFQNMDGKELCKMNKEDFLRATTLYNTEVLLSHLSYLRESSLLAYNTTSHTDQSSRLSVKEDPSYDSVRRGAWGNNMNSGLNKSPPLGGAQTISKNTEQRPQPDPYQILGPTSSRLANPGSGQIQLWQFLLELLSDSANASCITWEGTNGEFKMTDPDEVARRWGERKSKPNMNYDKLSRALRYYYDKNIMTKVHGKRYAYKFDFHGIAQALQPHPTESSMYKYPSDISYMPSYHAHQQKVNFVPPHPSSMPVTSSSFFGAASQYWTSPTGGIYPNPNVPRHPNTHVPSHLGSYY
Outline: (§1)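 Sequencing on an Illumina NextSeq500 followed washing, crosslinking with 0.1% formaldehyde, proximity ligation (BsaI/T4 ligase, 1 h, 37 °C) and PCR amplification of pools that had been incubated for 30 min at room temperature with 200 nmole of a random double-stranded 16-mer DNA library in Tris/NaCl/DTT/glycerol buffer. Each pool held DNA-barcoded human transcription factors, expressed in yeast as GST fusions and captured on glutathione beads, plus a tag-only sample. Binding signal is a hexamer's read frequency for a factor divided by its frequency in the tag-only sample.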

ELK1 = molecular target: T2, ELK1 (Homo sapiens, UniProt P19419 1-428)
T2 sequence: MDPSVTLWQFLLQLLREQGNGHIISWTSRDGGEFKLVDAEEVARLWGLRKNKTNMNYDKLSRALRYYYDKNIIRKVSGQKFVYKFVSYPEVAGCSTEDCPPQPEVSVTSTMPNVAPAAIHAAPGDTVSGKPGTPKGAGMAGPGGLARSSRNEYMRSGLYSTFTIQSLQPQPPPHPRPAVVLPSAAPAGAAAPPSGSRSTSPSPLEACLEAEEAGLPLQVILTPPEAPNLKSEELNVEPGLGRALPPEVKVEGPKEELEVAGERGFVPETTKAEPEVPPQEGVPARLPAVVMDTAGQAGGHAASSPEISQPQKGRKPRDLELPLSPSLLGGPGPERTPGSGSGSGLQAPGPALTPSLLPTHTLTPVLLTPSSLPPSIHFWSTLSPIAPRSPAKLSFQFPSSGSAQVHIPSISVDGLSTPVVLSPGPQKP
Outline: as §1

GABPA = molecular target: T3, GABPA (Homo sapiens, UniProt Q06546 1-454)
T3 sequence: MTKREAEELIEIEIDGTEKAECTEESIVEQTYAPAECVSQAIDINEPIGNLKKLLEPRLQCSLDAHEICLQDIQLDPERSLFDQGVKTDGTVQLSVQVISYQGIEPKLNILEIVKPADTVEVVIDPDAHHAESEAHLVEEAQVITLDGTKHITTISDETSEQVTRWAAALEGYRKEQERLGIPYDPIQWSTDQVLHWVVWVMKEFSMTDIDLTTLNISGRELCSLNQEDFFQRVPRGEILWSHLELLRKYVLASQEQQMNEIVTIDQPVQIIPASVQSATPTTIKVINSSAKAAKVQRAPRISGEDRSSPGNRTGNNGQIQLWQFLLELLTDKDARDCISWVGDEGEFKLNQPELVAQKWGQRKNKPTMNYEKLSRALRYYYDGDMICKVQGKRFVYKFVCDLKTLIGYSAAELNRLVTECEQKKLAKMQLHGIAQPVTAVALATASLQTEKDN
Outline: as §1

ERG = molecular target: T4, ERG (Homo sapiens, UniProt P11308 1-479)
T4 sequence: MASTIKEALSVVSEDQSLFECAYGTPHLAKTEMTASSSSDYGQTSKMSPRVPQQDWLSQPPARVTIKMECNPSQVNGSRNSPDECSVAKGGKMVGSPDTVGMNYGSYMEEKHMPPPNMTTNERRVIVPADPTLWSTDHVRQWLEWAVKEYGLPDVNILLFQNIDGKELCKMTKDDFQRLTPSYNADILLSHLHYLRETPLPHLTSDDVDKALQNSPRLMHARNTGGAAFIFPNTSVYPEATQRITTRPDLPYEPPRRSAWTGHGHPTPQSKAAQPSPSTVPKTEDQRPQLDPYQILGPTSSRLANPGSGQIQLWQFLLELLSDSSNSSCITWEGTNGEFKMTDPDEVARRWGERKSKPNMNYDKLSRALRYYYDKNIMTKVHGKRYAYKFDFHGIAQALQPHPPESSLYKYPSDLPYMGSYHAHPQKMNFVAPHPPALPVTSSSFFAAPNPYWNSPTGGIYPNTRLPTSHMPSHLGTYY
Outline: as §1

ELF1 = ELF1 (Homo sapiens, UniProt P32519 1-619)
Outline: as §1

EHF = molecular target: T5, EHF (Homo sapiens, UniProt Q9NZC4 1-300)
T5 sequence: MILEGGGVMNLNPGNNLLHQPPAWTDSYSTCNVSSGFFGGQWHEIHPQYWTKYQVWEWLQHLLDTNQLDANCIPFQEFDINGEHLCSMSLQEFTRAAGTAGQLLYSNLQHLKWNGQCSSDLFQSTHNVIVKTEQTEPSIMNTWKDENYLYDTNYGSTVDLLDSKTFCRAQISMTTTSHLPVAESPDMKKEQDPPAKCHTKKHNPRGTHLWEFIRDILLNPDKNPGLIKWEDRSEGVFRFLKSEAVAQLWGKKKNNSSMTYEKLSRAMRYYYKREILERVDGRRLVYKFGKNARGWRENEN
Outline: as §1

SPI1 = SPI1 (Homo sapiens, UniProt P17947 1-270)
Outline: as §1

SPIB = SPIB (Homo sapiens, UniProt Q01892 1-262)
Outline: as §1

ELK3 = molecular target: T6, ELK3 (Homo sapiens, UniProt P41970 1-407)
T6 sequence: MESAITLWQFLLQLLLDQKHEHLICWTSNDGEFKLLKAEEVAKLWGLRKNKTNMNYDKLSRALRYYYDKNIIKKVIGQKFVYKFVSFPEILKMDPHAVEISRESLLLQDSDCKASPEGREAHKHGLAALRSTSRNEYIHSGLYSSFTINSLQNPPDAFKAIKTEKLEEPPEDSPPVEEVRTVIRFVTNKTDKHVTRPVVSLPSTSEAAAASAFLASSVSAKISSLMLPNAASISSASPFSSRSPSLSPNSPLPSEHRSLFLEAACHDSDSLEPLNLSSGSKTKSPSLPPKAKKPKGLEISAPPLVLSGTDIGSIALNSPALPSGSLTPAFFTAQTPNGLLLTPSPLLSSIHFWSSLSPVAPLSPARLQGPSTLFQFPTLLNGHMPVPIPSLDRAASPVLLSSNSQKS
Outline: as §1

Sequence of SPIB (Q01892 whole entry): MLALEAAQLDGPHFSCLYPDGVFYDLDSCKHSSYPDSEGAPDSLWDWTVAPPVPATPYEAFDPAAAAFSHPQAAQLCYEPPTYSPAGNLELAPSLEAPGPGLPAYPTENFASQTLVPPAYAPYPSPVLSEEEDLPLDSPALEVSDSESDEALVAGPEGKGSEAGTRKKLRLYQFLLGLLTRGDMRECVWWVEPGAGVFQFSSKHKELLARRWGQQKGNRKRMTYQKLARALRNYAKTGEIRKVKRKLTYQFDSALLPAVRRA
Sequence of ELF1 (P32519 whole entry): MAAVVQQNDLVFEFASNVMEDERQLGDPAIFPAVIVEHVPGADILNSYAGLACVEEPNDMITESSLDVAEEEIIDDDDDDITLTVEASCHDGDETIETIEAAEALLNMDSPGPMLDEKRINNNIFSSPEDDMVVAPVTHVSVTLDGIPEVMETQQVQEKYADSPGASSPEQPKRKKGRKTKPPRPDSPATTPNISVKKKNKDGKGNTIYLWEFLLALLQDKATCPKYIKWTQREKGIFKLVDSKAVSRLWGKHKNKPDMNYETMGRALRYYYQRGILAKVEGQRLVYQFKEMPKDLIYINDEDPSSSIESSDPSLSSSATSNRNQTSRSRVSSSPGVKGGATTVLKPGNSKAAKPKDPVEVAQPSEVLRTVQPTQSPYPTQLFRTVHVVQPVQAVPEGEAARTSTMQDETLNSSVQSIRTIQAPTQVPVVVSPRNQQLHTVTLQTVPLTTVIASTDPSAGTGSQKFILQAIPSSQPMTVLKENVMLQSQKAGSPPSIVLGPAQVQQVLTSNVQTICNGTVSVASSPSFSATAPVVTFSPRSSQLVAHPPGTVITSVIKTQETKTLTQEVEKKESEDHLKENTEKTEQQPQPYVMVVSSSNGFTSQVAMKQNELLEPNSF

| Sequence | binding signal (FLI1) | binding signal (ELK1) | binding signal (GABPA) | binding signal (ERG) | binding signal (ELF1) | binding signal (EHF) | binding signal (SPI1) | binding signal (SPIB) | binding signal (ELK3) |
| --- | --- | --- | --- | --- | --- | --- | --- | --- | --- |
| GGTTTC | 1.53 fold enrichment (6-mer frequency, TF over GST control) | 1.39 fold enrichment (6-mer frequency, TF over GST control) | 1.54 fold enrichment (6-mer frequency, TF over GST control) | 1.6 fold enrichment (6-mer frequency, TF over GST control) | 1.54 fold enrichment (6-mer frequency, TF over GST control) | 1.51 fold enrichment (6-mer frequency, TF over GST control) | 1.6 fold enrichment (6-mer frequency, TF over GST control) | 1.52 fold enrichment (6-mer frequency, TF over GST control) | 1.62 fold enrichment (6-mer frequency, TF over GST control) |
| CGCGTC | 1.33 fold enrichment (6-mer frequency, TF over GST control) | 1.24 fold enrichment (6-mer frequency, TF over GST control) | 1.26 fold enrichment (6-mer frequency, TF over GST control) | 1.27 fold enrichment (6-mer frequency, TF over GST control) | 1.28 fold enrichment (6-mer frequency, TF over GST control) | 1.25 fold enrichment (6-mer frequency, TF over GST control) | 1.27 fold enrichment (6-mer frequency, TF over GST control) | 1.32 fold enrichment (6-mer frequency, TF over GST control) | 1.08 fold enrichment (6-mer frequency, TF over GST control) |
| TCTTCA | 1.43 fold enrichment (6-mer frequency, TF over GST control) | 1.19 fold enrichment (6-mer frequency, TF over GST control) | 1.16 fold enrichment (6-mer frequency, TF over GST control) | 1.16 fold enrichment (6-mer frequency, TF over GST control) | 1.33 fold enrichment (6-mer frequency, TF over GST control) | 1.14 fold enrichment (6-mer frequency, TF over GST control) | 1.21 fold enrichment (6-mer frequency, TF over GST control) | 1.27 fold enrichment (6-mer frequency, TF over GST control) | 1.27 fold enrichment (6-mer frequency, TF over GST control) |
| GTCACA | 1.11 fold enrichment (6-mer frequency, TF over GST control) | 1.1 fold enrichment (6-mer frequency, TF over GST control) | 1.12 fold enrichment (6-mer frequency, TF over GST control) | 1.13 fold enrichment (6-mer frequency, TF over GST control) | 1.17 fold enrichment (6-mer frequency, TF over GST control) | 1.07 fold enrichment (6-mer frequency, TF over GST control) | 1.13 fold enrichment (6-mer frequency, TF over GST control) | 1.07 fold enrichment (6-mer frequency, TF over GST control) | 1.04 fold enrichment (6-mer frequency, TF over GST control) |
| AGCTCA | 1.07 fold enrichment (6-mer frequency, TF over GST control) | 1.1 fold enrichment (6-mer frequency, TF over GST control) | 1.15 fold enrichment (6-mer frequency, TF over GST control) | 1.08 fold enrichment (6-mer frequency, TF over GST control) | 1.2 fold enrichment (6-mer frequency, TF over GST control) | 1.21 fold enrichment (6-mer frequency, TF over GST control) | 1.06 fold enrichment (6-mer frequency, TF over GST control) | 1.17 fold enrichment (6-mer frequency, TF over GST control) | 1.12 fold enrichment (6-mer frequency, TF over GST control) |
| TTGCTA | 1.38 fold enrichment (6-mer frequency, TF over GST control) | 1.27 fold enrichment (6-mer frequency, TF over GST control) | 1.27 fold enrichment (6-mer frequency, TF over GST control) | 1.26 fold enrichment (6-mer frequency, TF over GST control) | 1.3 fold enrichment (6-mer frequency, TF over GST control) | 1.33 fold enrichment (6-mer frequency, TF over GST control) | 1.31 fold enrichment (6-mer frequency, TF over GST control) | 1.37 fold enrichment (6-mer frequency, TF over GST control) | 1.33 fold enrichment (6-mer frequency, TF over GST control) |
| AAGCTT | 1.31 fold enrichment (6-mer frequency, TF over GST control) | 1.33 fold enrichment (6-mer frequency, TF over GST control) | 1.22 fold enrichment (6-mer frequency, TF over GST control) | 1.33 fold enrichment (6-mer frequency, TF over GST control) | 1.2 fold enrichment (6-mer frequency, TF over GST control) | 1.26 fold enrichment (6-mer frequency, TF over GST control) | 1.23 fold enrichment (6-mer frequency, TF over GST control) | 1.32 fold enrichment (6-mer frequency, TF over GST control) | 1.31 fold enrichment (6-mer frequency, TF over GST control) |
| ACTTAG | 1.04 fold enrichment (6-mer frequency, TF over GST control) | 1.06 fold enrichment (6-mer frequency, TF over GST control) | 1.11 fold enrichment (6-mer frequency, TF over GST control) | 1.09 fold enrichment (6-mer frequency, TF over GST control) | 1.05 fold enrichment (6-mer frequency, TF over GST control) | 1.11 fold enrichment (6-mer frequency, TF over GST control) | 1.05 fold enrichment (6-mer frequency, TF over GST control) | 1.11 fold enrichment (6-mer frequency, TF over GST control) | 1.17 fold enrichment (6-mer frequency, TF over GST control) |

Reference: paper PMC7862700, “An all-to-all approach to the identification of sequence-specific readers for epigenetic DNA modifications on cytosine”
